Results taken from PubChem BioAssay (Tox21).
Results filed as inconclusive are left out. Values without a mark were called inactive. Activity calls are given as the source filed them. Calls come from the whole dose curve; as a rule, active = well fitted cell-killing curve with a large enough effect in the repeat runs; inconclusive = weak or mixed curves, or effect the other way; inactive = no such curve, though single readings can be large or run the other way.

Experiment: qHTS assay to identify small molecule antagonists of the progesterone receptor (PR) signaling pathway - cell viability counter screen (AID 1346798); note: nearly all actives have a fitted effect of over 50% in size
Details: PR-UAS-bla HEK293T viability, CellTiter-Glo luminescence, 16 h; series mostly up to 92.4 µM; activity change, negative = cytotoxicity: at the top concentration
From the text: National Center for Advancing Translational Sciences [NCATS]
NIH Chemical Genomics Center [NCGC]
U.S. Environmental Protection Agency [EPA]
National Institutes of Environmental Health Sciences [NIEHS]
National Toxicology Program [NTP]
U.S. Food and Drug Administration [FDA]
Progesterone receptor (PR), a nuclear hormone receptor, plays an important role in development, metabolic homeostasis and reproduction. It is activated by the steroid hormone progesterone. Endocrine disrupting chemicals (EDCs) and their interactions with steroid hormone receptors like PR causes disruption of normal endocrine function. To identify the compounds that inhibit PR signaling, a PR-UAS-bla GripTite cell line i.e. PR-UAS-bla HEK293T (Invitrogen, Carlsbad, CA, USA) containing a beta-lactamase reporter gene under the control of an UAS response element was used to screen Tox21 10K compound library. The cytotoxicity of the Tox21 compound library against the PR-bla cell line was tested in parallel by measuring the cell viability using CellTiter-Glo assay in the same wells.
Tox21 Assay Protocol Summary:
PR-UAS-bla HEK293T cells were dispensed at 3,000 cells/4 uL of assay medium containing 2% charcoal stripped FBS per well into black wall/clear-bottom 1536-well plates using a Multidrop Combi (ThermoFisher Scientific, Waltham, MA) dispenser. After the assay plates were incubated at a 37C and 5% CO2 for 4 hr, 23 nL of compounds dissolved in DMSO, positive controls or DMSO only was transferred to the assay plate by a Pintool station (Kalypsys, San Diego, CA), followed by addition of 1 uL of R5020 in assay medium using a Flying Reagent Dispenser (FRD, Aurora Discovery, San Diego, CA). The plates were incubated at 37C and 5% CO2 for 16 hr. Then 1 uL of LiveBLAzer B/G FRET substrate was added using a Flying Reagent Dispenser, the plates were incubated at room temperature for 2 hours, and fluorescence intensity was measured by an Envision plate reader (PerkinElmer, Shelton, CT). For cell viability readout that measures cytotoxicity, 4 uL/well of CellTiter-Glo reagent was added into the assay plates using a FRD. After 30 min incubation at room temperature, the luminescence intensity in the plates was measured using a ViewLux (PerkinElmer) plate reader.
% is set by controls: 0 for no effect and ±100 for the full control effect; potency is the fitted concentration of half-maximal effect.

Row | SMILES | activity change, negative = cytotoxicity | Potency
1 | CC1=CP(=O)(c2ccccc2)CC1 (stereo not given) | 17.9% | 
2 | CCCCC(CC)COC(=O)c1ccc(O)cc1 (stereo not given) | -3.32% | 
3 | CCc1c(Br)c(Br)c(Br)c(Br)c1Br | -11.9% | 
4 | CC(C)c1ccccc1N | -18.8% | 
5 | O=C(Oc1ccccc1)c1cccc(C(=O)Oc2ccccc2)c1 |  | 64.4 µM (active)
6 | CC(C)c1ccc(O)c(C(C)C)c1 | -15% | 
7 | Cc1cccc(C)n1 | -8.77% | 
8 | C=CC/C=C/C/C=C/C/C=C/C | 9.35% | 
9 | C[Si](C)O[Si](C)C | -13.7% | 
10 | COCC(=O)O[C@]1(CCN(C)CCCc2nc3ccccc3[nH]2)CCc2cc(F)ccc2[C@@H]1C(C)C |  | 26.6 µM (active)
11 | COc1ccccc1C=O | 0.0601% | 
12 | CCC(C)c1cc([N+](=O)[O-])cc([N+](=O)[O-])c1OC(=O)OC(C)C (stereo not given) | -5.29% | 
13 | C=C(c1ccc(C(=O)O)cc1)c1cc2c(cc1C)C(C)(C)CCC2(C)C |  | 54.5 µM (active)
14 | c1ccc2c(c1)CCC2 | -18.2% | 
15 | Cc1ccc(CCn2c3c(c4cc(Cl)ccc42)CN(C)CC3)cn1 |  | 26.6 µM (active)
16 | CCc1ccc(C)nc1 | 10.4% | 
17 | Cc1ccc(O)cn1 | -0.767% | 
18 | OCCCCl | 18.5% | 
19 | CCCC(CC)CCCCCCCN (stereo not given) | -26.4% | 
20 | CO[C@H]1C=CO[C@@]2(C)Oc3c(C)c(O)c4c(O)c(cc(O)c4c3C2=O)NC(=O)/C(C)=C\C=C/[C@H](C)[C@H](O)[C@@H](C)[C@@H](O)[C@@H](C)[C@H](OC(C)=O)[C@@H]1C | 6.69% | 

Row | SMILES | activity change, negative = cytotoxicity | Potency
21 | CCC(C)C(=O)OC (stereo not given) | -0.218% | 
22 | O=S(=O)(O)CCCN1CCOCC1 | -3.84% | 
23 | CC(C)N=C(N)/N=C(\N)Nc1ccc(Cl)cc1 | 0.262% [at 42.5 µM] | 
24 | Cn1cccc1 | -5.06% | 
25 | CN1[C@@H]2CC[C@@H]1CC(OC(=O)C(CO)c1ccccc1)C2 (stereo not given in full) | -13.5% [at 42.5 µM] | 
26 | C=CC(C)C#N (stereo not given) | -4.13% | 
27 | COC(=O)C1=C(C)NC(C)=C(C(=O)OCCCN2CCC(c3ccccc3)(c3ccccc3)CC2)C1c1cccc([N+](=O)[O-])c1 (stereo not given) |  | 18.8 µM (active)
28 | NC(=O)C(=O)N/N=C/c1ccc([N+](=O)[O-])o1 | 11.1% [at 42.5 µM] | 
29 | Clc1nc2ccccc2s1 | -11.9% | 
30 | CCCCCCCC(OC)OC | 1.4% [at 42.5 µM] | 
31 | CCc1cccc(CC)c1NC(=O)C(=O)O | -1.05% | 
32 | CCCCCCCCCCCCCC[n+]1ccccc1 |  | 54.5 µM (active)
33 | Cc1cccc(Br)c1 |  | 54.8 µM (active)
34 | CCN(CC)c1cccc(C)c1 | 6.66% | 
35 | CCN=c1cc2oc3cc(NCC)c(C)cc3c(-c3ccccc3C(=O)OCC)c-2cc1C |  | 61.1 µM (active)
36 | CN1CCN(C2Cc3ccccc3Sc3ccc(Cl)cc32)CC1 (stereo not given) |  | 29.8 µM (active)
37 | CCCCCCCCCCc1ccccc1 | -1.51% | 
38 | COc1cccc(O)c1 | 1.16% | 
39 | CCOCOCC | 4.32% | 
40 | Cc1cc(Nc2ccc(O)cc2)ccc1N | -0.74% | 
